In PubChem BioAssay (Tox21):
“And” between values parts separate entries of the source, which are not always exact repeats. Equal entries are not always repeated. The source made the active and inactive calls. Entries that show only a call come without a potency. The call rests on the fitted dose curve; in most records, active means well fitted curve in the direction sought with a large enough effect in the signal ratio in the repeat runs (not every such curve was filed as active); inconclusive means weak or mixed curves, or effect the other way; inactive means no such curve, though single readings can be large or run the other way; the % refers to the signal ratio.

Target: Estrogen receptor (Homo sapiens) (UniProt P03372)
Sequence (P03372 whole entry, looked up): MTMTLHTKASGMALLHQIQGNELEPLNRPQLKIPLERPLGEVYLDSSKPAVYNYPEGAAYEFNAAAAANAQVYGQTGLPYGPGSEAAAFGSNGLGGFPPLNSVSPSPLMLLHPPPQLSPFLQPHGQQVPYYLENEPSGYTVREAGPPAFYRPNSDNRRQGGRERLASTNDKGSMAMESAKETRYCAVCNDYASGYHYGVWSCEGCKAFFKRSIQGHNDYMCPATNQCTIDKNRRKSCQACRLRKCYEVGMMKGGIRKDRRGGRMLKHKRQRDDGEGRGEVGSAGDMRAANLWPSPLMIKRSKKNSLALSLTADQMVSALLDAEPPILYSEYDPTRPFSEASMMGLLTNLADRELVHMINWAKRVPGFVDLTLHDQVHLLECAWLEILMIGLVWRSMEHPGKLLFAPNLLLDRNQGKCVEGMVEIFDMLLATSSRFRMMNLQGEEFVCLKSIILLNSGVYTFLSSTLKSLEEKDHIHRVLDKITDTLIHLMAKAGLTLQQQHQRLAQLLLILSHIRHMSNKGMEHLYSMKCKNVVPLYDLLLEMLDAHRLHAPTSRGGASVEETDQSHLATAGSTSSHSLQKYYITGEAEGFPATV
Assay: qHTS assay to identify small molecule antagonists of the estrogen receptor alpha (ER-alpha) signaling pathway (AID 743069)
Conditions: HEK293 ER-alpha-UAS-bla, beta-lactamase ratio, antagonist mode; series mostly up to 69.4 µM
Text: National Center for Advancing Translational Sciences [NCATS]
NIH Chemical Genomics Center [NCGC]
U.S. Environmental Protection Agency [EPA]
National Institutes of Environmental Health Sciences [NIEHS]
National Toxicology Program [NTP]
U.S. Food and Drug Administration [FDA]
Estrogen receptor (ER), a nuclear hormone receptor, plays an important role in development, metabolic homeostasis and reproduction. Two subtypes of ER, ER-alpha and ER-beta have similar expression patterns with some uniqueness in both types. Endocrine disrupting chemicals (EDCs) and their interactions with steroid hormone receptors like ER causes disruption of normal endocrine function. To identify the compounds that inhibit ER signaling, an ER-alpha-UAS-bla GripTiteTM cell line (Invitrogen, Carlsbad, CA, USA) containing a beta-lactamase reporter gene under the control of an Upstream Activator Sequence (UAS) stably integrated into HEK293 cells was used to screen the Tox21 10K compound library.
Tox21 Assay Protocol Summary:
ER-alpha-bla cells were cultured in assay medium containing 2% charcoal stripped FBS overnight in the culture flasks before the assay was performed. The cells were dispensed at 5,000 cells/5 uL of assay medium per well into black wall/clear-bottom 1536-well plates using a Multidrop Combi (ThermoFisher Scientific, Waltham, MA) dispenser. After the assay plates were incubated at a 37C and 5% CO2 for 4 hr, 23 nL of compounds dissolved in DMSO, positive controls or DMSO only was transferred to the assay plate by a Pintool station (Kalypsys, San Diego, CA), followed by addition of 1 uL of 17beta-estradiol in assay medium using a Flying Reagent Dispenser (Aurora Discovery, San Diego, CA). The plates were incubated at 37C and 5% CO2 for 18 hr. Then 1 uL of LiveBLAzerTM B/G FRET substrate was added using a Flying Reagent Dispenser, the plates were incubated at room temperature for 2 hours, and fluorescence intensity was measured by an Envision plate reader (PerkinElmer, Shelton, CT).
Potency means the concentration at half of the fitted maximal effect.

Compound | Potency
O=C(O)C(F)(F)C(F)(F)C(F)(F)C(F)(F)C(F)(F)F | inactive
NCCc1cc(O)c(O)cc1O | inactive
C=CCOCC1CO1 (stereo not given) | inactive
CN(C1CCCCC1)C1CCCCC1 | inactive
CN[C@@H](C)[C@H](O)c1ccccc1 | inactive
C=C(Cl)Cl | inactive
NNCCO | inactive
CCCCCBr | inactive
CCN(C(C)=O)c1cccc(-c2ccnc3c(C#N)cnn23)c1 | inactive
O=P(OCC(Br)CBr)(OCC(Br)CBr)OCC(Br)CBr (stereo not given) | 62.5 µM [inconclusive] (active) and 46.5 µM [inconclusive] (active)
Cc1nnc(-c2ccccc2)c(=O)n1N | inactive
C=CC(=O)OCC | inactive
CC(C)c1ccc(OP(=O)(Oc2ccc(C(C)C)cc2)Oc2ccc(C(C)C)cc2)cc1 | inactive
NC(=S)c1c(Cl)cccc1Cl | inactive
C[N+](C)(C)CC1CO1 (stereo not given) | inactive
OCCSSCCO | inactive
CC(C)(C)c1ccc(CCOc2ncnc3ccccc23)cc1 | inactive
N#CC(C#N)=C(C#N)C#N | inactive
CC(C)(C)NCC(O)c1cc(Cl)c(N)c(C(F)(F)F)c1 (stereo not given) | inactive
Cc1nc2ccccc2c(=O)n1-c1ccccc1Cl | inactive

Compound | Potency
C1CS1 | inactive
CC(O)CN1CCN(CC(=O)[O-])CCN(CC(=O)[O-])CCN(CC(=O)[O-])CC1.[Gd+3] (stereo not given) | inactive
Cc1ccc2c(C)cccc2c1 | inactive
CC(C)OC(=O)Cc1ccccc1 | inactive
CC(C)(C)N(NC(=O)c1ccc(Cl)cc1)C(=O)c1ccccc1 | inactive
N#CC(C#N)=Cc1ccc(O)c(O)c1 | inactive
CN1C(=O)CN=C(c2ccccc2)c2cc([N+](=O)[O-])ccc21 | inactive
C=C(C)C(=O)OCCCCOC(=O)C(=C)C | inactive
C=CCN1C[C@H](C)N([C@H](c2ccc(C(=O)N(CC)CC)cc2)c2cccc(OC)c2)C[C@H]1C | inactive
NP(N)(=O)NC(=O)c1ccc(F)cc1 | inactive
Clc1ccc2ccccc2c1 | inactive
CCCCC#N | inactive
CC(C)c1ccc(NC(=O)N(C)C)cc1 | inactive
COc1ccc(C(O)(c2cncnc2)C2CC2)cc1 (stereo not given) | inactive
CCC(C)Cl (stereo not given) | inactive
CCCCCCCCCCCCCCCl | inactive
CCOP(=S)(OCC)SCSc1cc(Cl)ccc1Cl | inactive
NC(=O)CF | inactive
CCCC[N+](CCCC)(CCCC)CCCC | inactive
C=CC(=O)NC(C)(C)CC(C)=O | inactive
